# According to PubChem BioAssay (Tox21):
# Results filed as inconclusive are left out. A number with no mark means an inactive call. Calls follow the shape of the dose curve; as a rule, active = well fitted activation curve with a large enough effect in the signal ratio in the repeat runs (not every such curve was filed as active); inconclusive = weak or mixed curves; inactive = flat fitted curve, though single readings scatter; the % refers to the signal ratio.
# Experiment: qHTS assay to identify small molecule agonists of the TGF-beta/Smad signaling pathway (AID 1346859)
# Settings: SBE-bla HEK293T, TGF-beta/Smad beta-lactamase reporter, 5 h; series mostly up to 76.8 µM; activation: at the top concentration
# Source text: U.S. Tox21 Program National Center for Advancing Translational Sciences [NCATS] NIH Chemical Genomics Center [NCGC] U.S. Environmental Protection Agency [EPA] National Institutes of Environmental Health Sciences [NIEHS] National Toxicology Program [NTP] U.S. Food and Drug Administration [FDA] Tox21 Assay Overview: Transforming growth factor beta (TGF-beta) superfamily consists of a large number of structurally related dimeric proteins that act as hormones or local mediators in regulating a wide range of biological functions. This superfamily includes TGF-betas themselves, the bone morphogenetic proteins (BMPs) and the activins. These ligands induce oligomerization of serine/threonine receptor kinases and phosphorylate the cytoplasmic signaling molecules of Smad protein family. CellSensor SBE-bla HEK 293T cell line (Life Technologies, Carlsbad, CA), responsive to TGF-beta was used to screen Tox21 10K compound library for identification of agonists/antagonists of the Smad signaling pathway. This cell line contains a beta-lactamase reporter gene under control of the Smad binding element (SBE) stably integrated into HEK 293T cells.
# Tox21 Assay Protocol Summary: SBE-bla HEK 293T cells were dispensed at 4,000/well in 6 uL of assay medium into black wall/clear-bottom 1536-well plates using a Multidrop Combi (ThermoFisher Scientific, Waltham, MA) dispenser. After the assay plates were incubated at 37 C and 5% CO2 for an overnight, 23 nL of compounds dissolved in DMSO, positive controls or DMSO only was transferred to the assay plate by a Pintool station (Kalypsys, San Diego, CA). The assay plates were incubated at 37 C and 5% CO2 for 5 hr. One uL of LiveBLAzer B/G FRET substrate (Life Technologies) was added using a Flying Reagent Dispenser (Aurora Discovery, San Diego, CA) and the plates were incubated at room temperature for 2 hr. Fluorescence intensity (405 nm excitation, 460 nm and 530 nm emissions) was measured using an Envision plate reader (PerkinElmer, Shelton, CT).
# % is scaled to controls: 0 for no effect and ±100 for the full control effect.
row,SMILES,activation
1,NC(=S)N/N=C/c1cccnc1,-0.607% [at 35.3 µM]
2,CC(CN)CCCN (stereo not given),1.13%
3,CCCCCCCCCCCCCCCBr,1.5% [at 35.3 µM]
4,CC(C)CCCCCCOC(=O)c1ccc(C(=O)OCCCCCCC(C)C)c(C(=O)OCCCCCCC(C)C)c1,0.387%
5,CCCCCC/C=C/C=O,-1.6%
6,Cc1nc2ccccc2n1Cc1ccc(Cl)cc1,-1.94% [at 35.3 µM]
7,CC1(C)[C@H]2CC[C@]1(C)[C@H](O)C2,-1.28%
8,O=C1Nc2cc(Cl)ccc2Oc2ccccc21,2.03% [at 35.3 µM]
9,CCCCCCOC(=O)CCC,-0.0436%
10,CC(C)(Oc1ccc(Cl)cc1)C(=O)OCCCOC(=O)C(C)(C)Oc1ccc(Cl)cc1,0.101% [at 35.3 µM]
11,CC(=O)OCCc1ccccc1,2.26%
12,CCN(CCO)CCCC(C)Nc1ccnc2cc(Cl)ccc12 (stereo not given),-1.21% [at 6.97 µM]
13,Oc1ccc(O)c2c(O)cccc12,-0.13%
14,CCCCOc1ccc(CC(=O)NO)cc1,-7.08% [at 35.3 µM]
15,CC(=O)O[C@@H]1C(=O)O[C@@H]2[C@H]1OC(=O)[C@@H]2OC(C)=O,2.26% [at 35.3 µM]
16,O=C(C(=O)c1ccc(Br)cc1)c1ccc(Br)cc1,2.2% [at 15.8 µM]
17,CC(C)(C)C(=O)OCOP(=O)(COCCn1cnc2c(N)ncnc21)OCOC(=O)C(C)(C)C,-2.85% [at 35.3 µM]
18,C=CC(=O)OCC(C)OCC(C)OCC(C)OC(=O)C=C (stereo not given),-0.222%
19,CCCCOC(=O)c1ccccc1C(=O)OCC(CC)CCCC (stereo not given),-2.34%
20,CC(=O)SCc1ccco1,3.3%

row,SMILES,activation
1,CC(C)c1ccccc1C(C)C,-3.91%
2,N#Cc1cc2ccccc2c2ccccc12,-6.29%
3,O=C1CCCCCO1,2.35%
4,FC(F)(F)C(F)(F)C(F)(F)C(F)(F)C(F)(F)C(F)(F)CCI,0.482% [at 35.3 µM]
5,O=C(Cl)c1c(Cl)cccc1Cl,0.318%
6,CC(C)c1ccc2c(C(C)C)cc(C(C)C)c(S(=O)(=O)O)c2c1,2.72%
7,Cc1ccc(C(N)=O)cc1N,0.0527%
8,CC(=O)c1ccc2c(c1)[C@H](NC(=O)c1ccc(F)cc1)[C@@H](O)C(C)(C)O2,-3.24%
9,S=C(S)NCCNC(=S)S,-2.34%
10,Cc1cccc(Oc2ccccc2)c1,1.05%
11,CN1CCC(OC(c2ccccc2)c2ccccc2)CC1,-3.32% [at 35.3 µM]
12,Cc1c(Cn2ccnc2)c2ccccc2n1CCC(=O)O,0.401% [at 35.3 µM]
13,C=C(C)C(=O)OCCN(C)C,-6.23%
14,NC[C@H]1O[C@H](O[C@H]2[C@H](O)[C@@H](O[C@H]3O[C@H](CO)[C@@H](O)[C@H](N)[C@H]3O)[C@H](N)C[C@@H]2N)[C@H](O)[C@@H](O)[C@@H]1O,-1.71% [at 6.97 µM]
15,O=C(O)COC(=O)Cc1ccccc1Nc1c(Cl)cccc1Cl,-2.74% [at 35.3 µM]
16,CC(C)(C)c1ccc(OCC2CO2)cc1 (stereo not given),0.459%
17,CC(C)(C)c1cc(O)c(C(C)(C)C)cc1O,-3.94%
18,CCCCOCCOCCOCCOCCO,1%
19,CCCC[C@H]1CN(CC2CCOCC2)C(=O)OC12CCN(C1(C)CCN(C(=O)c3c(C)ncnc3C)CC1)CC2,2.16%
20,CCN1CCC[C@H]1CNC(=O)c1c(OC)ccc(Br)c1OC,3.37% [at 35.3 µM]
